An excerpt weighted towards active compounds, which were near 2.3% of everything screened.
PME-1 inh: blocks human protein phosphatase methylesterase 1; Q9Y570; recombinant PME-1, FP-Rh probe fluorescence polarization; inhibition, % at 5.9 µM; hit rate 0.53% among 320,000; AID 2130;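 active = inhibition above the campaign mean of all compounds plus 3 SD, cut at about 26% in these data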;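 note: competitive labeling of PME-1 active site by serine hydrolase directed probe; 0% = PME-1 with DMSO and 100% = wells lacking PME-1 enzyme; inhibitors block probe labeling so polarization falls and inhibition rises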
PAD4 inh: inhibitors of human PAD4 | Q9UM07 | recombinant PAD4, RCA probe fluorescence polarization | inhibition, % at 6.36 µM | hit rate 0.41% among 330,000;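 active = percent inhibition above a cutoff equal to the mean of all tested compounds plus 3 SD, cut at about 15% in these data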;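 note: 0% = PAD4 with RCA probe and DMSO and 100% = probe without PAD4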
pPAFAH FP inh: pPAFAH (human) enzyme inhibition; Q13093; AID 463082; recombinant pPAFAH, FP-rhodamine probe fluorescence polarization; inhibition, % at 3.39 µM; hit rate 1.5% among 330,000;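 active = inhibition above the mean inhibition across the screen plus 3 SD, cut at about 25% in these data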;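 note: inhibitors block binding of the rhodamine activity-based probe so polarization drops; 0% = enzyme with DMSO and 100% = wells lacking pPAFAH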
Target sequence (Q13093 whole entry, looked up): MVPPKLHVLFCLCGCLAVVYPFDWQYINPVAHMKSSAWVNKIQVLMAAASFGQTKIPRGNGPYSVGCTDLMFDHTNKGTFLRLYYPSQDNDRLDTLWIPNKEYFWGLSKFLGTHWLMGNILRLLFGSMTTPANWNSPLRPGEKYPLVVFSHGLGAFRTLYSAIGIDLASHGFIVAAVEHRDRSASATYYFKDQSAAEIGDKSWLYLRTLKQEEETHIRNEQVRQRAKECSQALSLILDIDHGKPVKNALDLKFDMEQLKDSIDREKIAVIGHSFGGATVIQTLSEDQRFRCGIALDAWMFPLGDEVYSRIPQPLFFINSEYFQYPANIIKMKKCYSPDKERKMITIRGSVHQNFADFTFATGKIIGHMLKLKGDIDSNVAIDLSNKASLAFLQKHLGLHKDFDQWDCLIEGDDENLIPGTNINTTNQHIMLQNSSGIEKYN
GSTO1 counter: blocks human GSTO1 in RBBP9 counter-screen | P78417 | recombinant GSTO1, activity-based probe fluorescence polarization | inhibition, % at 5.96 µM | hit rate 1.1% among 300,000 | AID 1974;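 active = inhibition above the campaign mean inhibition plus 3 SD, cut at about 35% in these data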;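 note: 0% = GSTO1-1 with DMSO and 100% = wells lacking GSTO1-1 enzyme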
Fam108B inh: blocks mouse Fam108B hydrolase in RBBP9 counter-screen | recombinant Fam108B, FP-Rh probe fluorescence polarization | inhibition, % at 9.51 µM | hit rate 0.33% among 300,000 | AID 1947;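 active = inhibition above the screen mean inhibition plus 3 SD, computed separately per campaign, cut at about 18% in these data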;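 note: inhibitors lower polarization as less probe binds the enzyme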
* hit, by the source's call.

How did CSc1cccc(NC(=O)/C=C/c2ccco2)c1 do in these assays?
PME-1 inh: -11; PAD4 inh: -10; pPAFAH FP inh: 25*; GSTO1 counter: -5; Fam108B inh: -10

How did CCN(CC)S(=O)(=O)c1ccc(Cl)c(C(=O)Nc2nncs2)c1 do in these assays?
PME-1 inh: 3; PAD4 inh: -6; pPAFAH FP inh: 0; GSTO1 counter: 3; Fam108B inh: 0

How did COCCN(C(=O)CC(C)(C)C)c1nnc(-c2cccnc2)s1 do in these assays?
PME-1 inh: 1; PAD4 inh: 0; pPAFAH FP inh: -1; GSTO1 counter: 0; Fam108B inh: 0

Results for Cc1cc(C)nc(NN=C(c2ccccc2)c2ccccc2)n1 ?
PME-1 inh: -6; PAD4 inh: -6; pPAFAH FP inh: 3; GSTO1 counter: -2; Fam108B inh: -4

What do the screens show for `Cc1cc(C(=O)N2CCN(c3cc(Cl)ccc3C)CC2)on1`?
PME-1 inh: 5; PAD4 inh: 0; pPAFAH FP inh: 6; GSTO1 counter: 3; Fam108B inh: -3

How did COc1ccccc1CNC(=O)CNC(=O)[C@@H]1Cc2ccccc2CN1 do in these assays?
PME-1 inh: 0; PAD4 inh: -2; pPAFAH FP inh: 6; GSTO1 counter: 5; Fam108B inh: -1

What do the screens show for `Cc1cc(C)c2[nH]c(O)c(N=NC(=S)NCC3CCCO3)c2c1` (centres undefined)?
PME-1 inh: -3; PAD4 inh: 1; pPAFAH FP inh: 10; GSTO1 counter: 3; Fam108B inh: 5

How did C/C(=N/Nc1ccnc2cc(Cl)ccc12)c1ccc(N)cc1 do in these assays?
PME-1 inh: 36*; PAD4 inh: 1; pPAFAH FP inh: 8; GSTO1 counter: -1; Fam108B inh: 6

What do the screens show for `O=C(Nc1ccc(S(=O)(=O)Nc2ccc(F)cc2)cc1)c1ccc(CN2CCOCC2)cc1`?
PME-1 inh: -2; PAD4 inh: 1; pPAFAH FP inh: 34*; GSTO1 counter: -7; Fam108B inh: -8

What do the screens show for `COc1ccc(N(CC(=O)Nc2cc(C)ccc2C)S(=O)(=O)c2ccccc2[N+](=O)[O-])c(OC)c1`?
PME-1 inh: -3; PAD4 inh: -12; pPAFAH FP inh: 29*; GSTO1 counter: -5; Fam108B inh: -9

What do the screens show for `COC(=O)c1ccc(C)c(NC(=O)CCCN2C(=O)NC(C)(C)C2=O)c1`?
PME-1 inh: 6; PAD4 inh: 2; pPAFAH FP inh: 2

How did CC(C)c1ccc(/C=N/n2c(-c3ccccc3)n[nH]c2=S)cc1 do in these assays?
PME-1 inh: 4; PAD4 inh: -1; pPAFAH FP inh: 25*; GSTO1 counter: 3; Fam108B inh: 1

How did COc1ccc(/C=N/Nc2cc(N(C)C)nc(N(C)C)n2)cc1 do in these assays?
PME-1 inh: 6; PAD4 inh: -9; pPAFAH FP inh: 5; GSTO1 counter: 52*; Fam108B inh: 0

Results for CC1CCCC(NC(=O)COC(=O)[C@@H](NC(=O)c2ccc(F)cc2)C(C)C)C1C (some centres undefined) ?
PAD4 inh: 2; pPAFAH FP inh: 8

What do the screens show for `CN(CC(=O)Nc1ccccc1Cl)C(=O)Cn1cc(C(F)(F)F)ccc1=O`?
PME-1 inh: 10; PAD4 inh: 2; pPAFAH FP inh: 5

Results for O=C(O)c1cc([N+](=O)[O-])ccc1NCCCc1ccccc1 ?
PME-1 inh: 13; PAD4 inh: 1; pPAFAH FP inh: 27*; GSTO1 counter: 5; Fam108B inh: 2

What do the screens show for `CC1=C(C(=O)N2CCOCC2)C(c2c(F)cccc2F)NC(=O)N1` (centres undefined)?
PME-1 inh: -2; PAD4 inh: -4; pPAFAH FP inh: 1; GSTO1 counter: -2; Fam108B inh: 6

What do the screens show for `COc1ccc2[nH]c(C(=O)N3CCN(Cc4ccccc4)CC3)cc2c1OC`?
PME-1 inh: -1; PAD4 inh: -4; pPAFAH FP inh: 10; GSTO1 counter: -5; Fam108B inh: -3

How did COC(=O)c1c(C)[nH]c(C(=O)OC(C)C(=O)N(C)C2CCCCC2)c1C (centres undefined) do in these assays?
PME-1 inh: -4; PAD4 inh: -3; pPAFAH FP inh: 26*; GSTO1 counter: 2; Fam108B inh: -4

How did CCCn1nc(NS(=O)(=O)c2cccc3nonc23)c2cc3cc(C)ccc3nc21 do in these assays?
PME-1 inh: -2; PAD4 inh: -3; pPAFAH FP inh: 17; GSTO1 counter: -5; Fam108B inh: 1

Results for Cc1ccc(SCC(=O)OCC(=O)N(C)CC(=O)Nc2ccccc2Cl)cc1 ?
PME-1 inh: -10; PAD4 inh: -2; pPAFAH FP inh: 19; GSTO1 counter: 7; Fam108B inh: 1

Results for O=C(Nc1ccccc1Sc1ccccc1)c1ccccc1F ?
PME-1 inh: -1; PAD4 inh: 6; pPAFAH FP inh: 31*; GSTO1 counter: -6; Fam108B inh: -8

How did Cc1nn(-c2ccccc2)c(Cl)c1C(=O)NCC(=O)O do in these assays?
PME-1 inh: -2; PAD4 inh: 5; pPAFAH FP inh: 3; GSTO1 counter: 0; Fam108B inh: 2

Results for Cc1ccc(C(=O)N2CCCC(CCC(=O)N3CCN(c4ccccn4)CC3)C2)s1 (centres undefined) ?
PME-1 inh: -6; PAD4 inh: 4; pPAFAH FP inh: 30*; GSTO1 counter: 1; Fam108B inh: 1

Results for O=C(NCCCN1CCOCC1)c1coc2ccccc2c1=O ?
PME-1 inh: 0; PAD4 inh: 0; pPAFAH FP inh: 0; GSTO1 counter: 35*; Fam108B inh: 6

Results for Nc1c(C(=O)NC2CCCC2)c2nc3ccccc3nc2n1/N=C/c1ccco1 ?
PME-1 inh: 3; PAD4 inh: -4; pPAFAH FP inh: 6; GSTO1 counter: 0; Fam108B inh: -1

What do the screens show for `O=C(Cc1ccc(Cl)cc1)Nc1ccc(N2CCCC2)cc1`?
PME-1 inh: -8; PAD4 inh: -1; pPAFAH FP inh: 1; GSTO1 counter: 1; Fam108B inh: -6

Results for COC(=O)CCCC1=CC2=C(c3ccccc3)C(=O)C(C)(OC(=O)C3CCCC3)C(=O)C2=CN1c1ccccc1 (centres undefined) ?
PME-1 inh: 1; PAD4 inh: -8; pPAFAH FP inh: 9; GSTO1 counter: 35*; Fam108B inh: 0

What do the screens show for `N#CCCN(C(=O)c1ccc2c(=O)n3c(nc2c1)CCCCC3)c1ccccc1`?
PME-1 inh: -3; PAD4 inh: 0; pPAFAH FP inh: 1; GSTO1 counter: 3; Fam108B inh: 4

How did C#CCN1C(=O)S/C(=C\c2ccc(-c3ccc(C(=O)O)cc3C)o2)C1=O do in these assays?
PME-1 inh: -14; PAD4 inh: -11; pPAFAH FP inh: 31*; GSTO1 counter: 8; Fam108B inh: 3

What do the screens show for `CC(=O)Nc1ccc(NS(=O)(=O)c2c(Cl)cccc2Cl)cc1`?
PME-1 inh: -4; PAD4 inh: 1; pPAFAH FP inh: 4; GSTO1 counter: 10; Fam108B inh: -4

Results for Cc1ccc(C(=O)NC2(O)C(=O)c3ccccc3C2=O)cc1C ?
PME-1 inh: 2; PAD4 inh: 9; pPAFAH FP inh: 2; GSTO1 counter: 75*; Fam108B inh: 7

Screening data from PubChem.
